# Experimental data: PubChem BioAssay (NCI)
# About 83,000 compounds went through this panel and 20% of them were active in at least one assay; those are over-represented in the sample as a whole.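 Each cell line was grown in a 96-well plate and treated with one concentration of compound for 48 hours. Values below 10 were considered active.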 Calls of active or inactive are those of the source.
# Tested on: NCI-H226 lung
# Assay: NCI-60 one-dose screen, 48 h (100 = growth as untreated, 0 = no growth, -100 = all killed)
# Conditions: 10 µM unless noted
# Description: Growth inhibition of the NCI-H226 human Non-Small Cell Lung tumor cell line is measured as a screen for anti-cancer activity. Cells are grown in 96 well plates and exposed to the test compound for 48 hours. Compounds are tested at a single concentration, which is 10^-5 M for most compounds. The reported endpoint is percent growth (GI% or GIPRCNT), where numbers from 0 - 100% represent growth inhibition, and numbers from -100% - 0 represent cell death. For example, a value of 40 represents 60% growth inhibition. A value of 0 means no net growth occurred over the course of the experiment. A value of -40 indicates 40% of cells at the beginning of the experiment died by the end of the experiment. A value of -100 means all cells are dead at the end of the experiment.
# NCI-60 Human Tumor Cell Lines Screen was performed using the standard one-dose NCI protocol, which is described in more detail at https://dtp.cancer.gov/discovery_development/nci-60/default.htm.
# Compounds with GIPRCNT values below 10 were considered active. Activity score was based on GIPRCNT using the following formula: […]
# Score is 0 for GIPRCNT values of 100 or above, 50 for GIPRCNT values of 0, and 100 for GIPRCNT values of -100.
row,Structure (SMILES),growth
1,CC(C)c1nn(-c2ccccc2)c(N2CCCCC2)c1/C=N/NC(N)=S,88.2% (inactive)
2,NC(=O)c1c(NC(=O)c2cccc(OC(F)(F)F)c2)sc2c1CCC(=O)C2,80.1% (inactive)
3,CC(=O)c1sc(Nc2cccc(Nc3nc(C)c(C)s3)c2)nc1C,65.4% (inactive)
4,CCOP(=O)(OCC)OC[C@]12CCC(C)(C)C[C@H]1C1=CC[C@@H]3[C@@]4(C)C/C(=C\c5cccnc5)[C@H](OP(=O)(OCC)OCC)C(C)(C)[C@@H]4CC[C@@]3(C)[C@]1(C)CC2,34.2% (inactive)
5,COc1ccc(C(=O)c2c(N)c(C#N)cn2-c2cccc(OC)c2)cc1,63.5% (inactive)
6,CCN1CCN(c2cc(C(=O)Nc3nc4ccc(Oc5ccnc(C(=O)NC)c5)cc4s3)cc(C(F)(F)F)c2)CC1,90.8% (inactive)
7,COc1cc2c3c(n(CCCNC4CCCCC4)c(=O)c2cc1OC)-c1cc2c(cc1C3=O)OCO2,82.5% (inactive)
8,N#C/C(=C\c1ccc(Cl)cc1Cl)C(N)=O,109% (inactive)
9,N#C/C(=C\c1ccc2ccccc2c1)C(=O)Nc1sc2c(c1C#N)CCC2,94.1% (inactive)
10,Cc1nn(-c2ccccc2)c2nc(CCl)[nH]c(=O)c12,111% (inactive)
11,Cn1cc(-c2nn3cc(-c4ccncc4)nc3s2)c2cc(Cl)ccc21,86.1% (inactive)
12,O=S(=O)(Nc1ccc(I)c(Cl)c1)c1ccc(-c2cnc(C3CC3)o2)cc1,41.9% (inactive)
13,CCCCCCCCCC[C@@H](C)[C@@H]1CC(=O)N[C@H]([C@@H](C)O)C(=O)N[C@@H](C)C(=O)N[C@H](C)C(=O)N[C@@H](CCC(N)=O)C(=O)N[C@H](Cc2ccc(O)cc2)C(=O)N[C@@H](C(C)CC)C(=O)O1 (stereo not given in full),42.1% (inactive)
14,Cc1ccc(S(=O)(=O)N/N=C/c2cn(-c3ccc(F)cc3)nc2-c2ccc(S(C)(=O)=O)cc2)cc1,102% (inactive)
15,COc1cc(CNC(=O)Cc2ccccc2[N+](=O)[O-])ccc1OCC(=O)NO,100% (inactive)
16,O=C1[C@H]2Cc3c([nH]c4ccccc34)[C@H](c3ccc(Cl)cc3)N2C(=O)CN1C1CCN(Cc2c(Cl)cccc2Cl)CC1,72.5% (inactive)
17,CC1OC(O[C@@H]2[C@H](O)C(CO)OC(O[C@H]3COC(O[C@H]4CC[C@]5(C)[C@H]6CC[C@]78OC[C@@]9(CC[C@](C)(C=O)C[C@H]97)C(=O)C[C@@]8(C)[C@]6(C)CC[C@H]5C4(C)C)[C@@H](O)[C@@H]3O)[C@H]2OC2OC[C@@H](O)[C@@H](O)[C@@H]2O)[C@@H](O)[C@@H](O)[C@H]1O (stereo not given in full),82.7% (inactive)
18,N#C/C(=C\c1ccc(N2CCCCC2)cc1)C(=O)Nc1sc2c(c1C#N)CCC2,88.1% (inactive)
19,CC1(COc2ccc3ncc(C#Cc4cncc(C(=O)Nc5cc(C(C)(C)C)on5)c4)n3n2)COC1,18.8% (inactive)
20,O=C1Nc2cc(OC(F)(F)F)ccc2Oc2ccc(-c3ccnc(N4CCNCC4)c3)cc21,53% (inactive)

row,Structure (SMILES),growth
1,COc1cc2oc(-c3cccc(NC(=O)c4cc(NC(=O)[C@H](C)N)ccc4Cl)c3)cc(=O)c2c(OC)c1OC,86% (inactive)
2,CCOC(=O)c1c(Nc2ccccc2)nn2c(-c3ccc(Br)cc3)ccnc12,63.3% (inactive)
3,O=C(NNc1nc2cc(F)cc(F)c2n2cccc12)c1ccncn1,7.28% (active)
4,CNC(=O)c1cc(Oc2ccc3nc(NC(=O)c4cc(C)cc(C)c4)sc3c2)ccn1,75% (inactive)
5,CCOc1ccc2nc(NC(=O)Nc3ccccc3C)sc2c1,38.3% (inactive)
6,O=C1[C@H]2Cc3c([nH]c4ccccc34)[C@@H](c3ccc(Cl)cc3)N2C(=O)CN1C1CCN(Cc2c(Cl)cccc2Cl)CC1,81.6% (inactive)
7,N#C/C(=C\c1ccc(-c2ccc(F)cc2)o1)C(=O)Nc1ncc(Cc2ccc(Cl)cc2Cl)s1,69.3% (inactive)
8,COc1ccc([C@H]2[C@H](O)C(=O)N2c2cc(OC)c(OC)c(OC)c2)cc1Cl,21.6% (inactive)
9,CC(=O)Nc1cccc(-n2cnc3cc(-c4ccc(O)cc4)ccc32)c1,37.9% (inactive)
10,O=C(Cn1cc(CN2C(=O)c3ccc([N+](=O)[O-])cc3C2=O)nn1)Nc1ccccc1Br,104% (inactive)
11,C/C(=N/Nc1nc(N/N=C(/C)c2ccc([N+](=O)[O-])cc2)nc(N2CCOCC2)n1)c1ccc([N+](=O)[O-])cc1,41.9% (inactive)
12,Cc1cn(-c2cc(NC(=O)c3cncc(C#Cc4cnc5ccc(O[C@H]6CCOC6)nn45)c3)cc(C(F)(F)F)c2)cn1,44.9% (inactive)
13,COc1ccc(/C(C)=C(\c2ccc(Cl)cc2)c2ccc(OCCN)cc2)cc1,92% (inactive)
14,O=C(NNc1nc2cc(F)c(F)cc2n2cccc12)c1ncccn1,14% (inactive)
15,COc1cc(/C=N/n2cnc3oc(-c4ccccc4)cc3c2=N)cc(CN2CCOCC2)c1O,62.4% (inactive)
16,COC[C@@]1(C)CC[C@]2(C)CC[C@]3(C)C(=CC[C@@H]4[C@@]5(C)CCCNC(C)(C)[C@@H]5CC[C@]43C)C2C1 (stereo not given in full),81.3% (inactive)
17,O=c1oc2ccc(-c3ccc(F)cc3F)cc2c(=O)n1-c1cccc(C(F)(F)F)c1,13.4% (inactive)
18,CC(C)=CCc1c(O)c(CC=C(C)C)c2c(c1O)C(=O)C1=C[C@@H]3C[C@H]4C(C)(C)O[C@@](C/C=C(\C)C(=O)O)(C3=O)[C@@]14O2,72.1% (inactive)
19,N#Cc1c(NC(=O)c2ccccc2C(F)(F)F)sc2c1CCC(=O)C2,13.6% (inactive)
20,CCc1ccc(NC(=O)N[C@@H](Cc2cccc(F)c2)C(=O)N[C@@H]2C(=O)N3CCC[C@H]3C(=O)N3CCCC[C@H]3C(=O)N[C@@H](C)C(=O)N3C[C@H](C)C[C@H]3C(=O)O[C@H]2C)c(F)c1,-2.16% (active)
